The values below come from PubChem BioAssay (NCATS).

Inconclusive results are not listed. Entries that show only a call come without a potency. Values without a mark were called inactive. Active and inactive are the calls of the source. Calls come from the whole dose curve; as a rule, active = well fitted cell-killing curve with a large enough effect; inconclusive = small, poorly fitted or top-dose-only effect; inactive = no such curve, though single readings can be large or run the other way.
Potency is the fitted concentration of half-maximal effect.

The experiment can be described thus: qHTS of pediatric cancer cell lines to identify multiple opportunities for drug repurposing: Primary screen for MG 63 (6-TG R) cells (AID 1347105). Note: nearly all actives have a fitted effect of over 50% in size. Particulars: MG 63 (6-TG R) viability, CellTiter-Glo, 48 h; series mostly up to 46 µM. In outline:
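Viability was measured as metabolically active cells after 48 hours of treatment, read by CellTiter-Glo luminescence. Compounds were tested at multiple final concentrations, giving concentration-response curves.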
On the technique in general: In qHTS, concentration-response curves come from the screen itself.
For `CC(C)c1ccc(Cn2ccc3c4c(N)nc(NC5CC5)nc4ccc32)cc1`, the Potency was 14.8 µM (active).

For the compound `c1nc2nc(Nc3ccc(N4CCOCC4)cc3)nc(NC3CCCCC3)c2[nH]1`, the Potency is 11.8 µM (active).

`COc1cc2c(Oc3ccc4[nH]c(C)cc4c3F)ncnc2cc1OCCCN1CCCC1`: the Potency is 23.5 µM (active).

For `Nc1ccn([C@@H]2CS[C@H](CO)O2)c(=O)n1`, the Potency entry is “inactive”.

For the compound `Cc1ccc(S(=O)(=O)Nc2cc(Cl)ccc2C(=O)Nc2nc(-c3ccccc3)cs2)cc1`, the Potency was 9.35 µM (active).

For the compound `CC(C)Nc1cc(C(F)(F)F)cc2nc(NC(=O)c3cccnc3)nn12`, the Potency result is “inactive”.

For the compound `OCc1ccc(-c2ccc(-c3ccc(CO)s3)o2)s1`, the Potency was 11.8 µM (active).

Turning to `C=CC(=O)Nc1cc2c(Nc3ccc(F)c(Cl)c3)ncnc2cc1OCCCN1CCOCC1`, the Potency is 23.5 µM (active).

For `Cc1ccc(NC(=O)C2(c3ccc4c(c3)OC(F)(F)O4)CC2)nc1-c1cccc(C(=O)O)c1`, the Potency is 0.148 µM (active).

As to `COc1ccc(CC2c3cc(OC)c(OC)cc3CC[N+]2(C)CCC(=O)OCCCCCOC(=O)CC[N+]2(C)CCc3cc(OC)c(OC)cc3C2Cc2ccc(OC)c(OC)c2)cc1OC` (stereo not given), the activity change, negative = cytotoxic was 0.923% [at 9.22 µM].

As to `Cc1cc(Nc2cc(N3CCN(C)CC3)nc(C=Cc3ccccc3)n2)n[nH]1`, the Potency is 21.5 µM (active).

As for `COc1cc(C)c(Sc2cnc(NC(=O)c3ccc(CNC(C)C(C)C)cc3)s2)cc1C(=O)N1CCN(C(C)=O)CC1` (stereo not given), the Potency was 11.8 µM (active).

On to `O=c1c2ccccc2nc2n1CCc1c-2[nH]c2ccccc12`, for which the Potency entry was “inactive”.

Regarding `Nc1ccc(S(=O)(=O)Nc2ncccn2)cc1`, the Potency result was “inactive”.

`CC(=O)OCCN1C(=O)c2c(C)nc3ccc(S(=O)(=O)N4CCOCC4)cc3c2C1=O`: the Potency result was “inactive”.

Regarding `O=C(CCCCCCNC(=O)c1cnc(N(c2ccccc2)c2ccccc2)nc1)NO`, the Potency is 14.8 µM (active).

Take `O=C1CCC[C@@H]2[C@H]3CCC[N+]4([O-])CCC[C@@H](CN12)[C@@H]34` (stereo not given in full): the Potency entry was “inactive”.

With `COc1ccc(CC2SC(=O)NC2=O)cc1C(=O)NCc1ccc(C(F)(F)F)cc1` (stereo not given), the Potency entry was “inactive”.

With `Nc1nccc(Oc2ccc(NC(=O)c3c[nH]cc(-c4ccc(F)cc4)c3=O)cc2F)c1Cl`, the Potency was 18.7 µM (active).

For `CC1COC2(CCN(c3nc(=O)c4cc(C(F)(F)F)cc([N+](=O)[O-])c4s3)CC2)O1` (stereo not given), the Potency result was “inactive”.

For `Cc1coc2c1C(=O)C(=O)c1c-2ccc2c1CCCC2(C)C`, the Potency result was “inactive”.

For `COc1c(N2C[C@@H]3CCCN[C@H]3C2)c(F)cc2c(=O)c(C(=O)O)cn(C3CC3)c12`, the Potency result was “inactive”.

Consider `O=C(O)CCCc1c[nH]c2ccccc12`, for which the Potency entry is “inactive”.

Turning to `O=C(O)[C@H](Cc1c[nH]c2ccccc12)N1C(=O)c2ccccc2C1=O`, the Potency entry is “inactive”.

Turning to `COc1ccc2c(c1)CC[C@@H](CN(C)CC(=O)O)[C@H]2c1ccccc1`, the Potency is 2.96 µM (active).

In the case of `O=c1[nH]c(=O)n(C2CCCO2)cc1F` (stereo not given), the Potency result is “inactive”.

Take `Nc1nc(-c2nn(Cc3ccccc3F)c3ncccc23)nc(N)c1N1CCOCC1`: the Potency result was “inactive”.

With `O=C(O)Cn1nnc(-c2cc(N3CCC(Oc4cc(F)ccc4Br)CC3)no2)n1`, the Potency entry is “inactive”.

For `COc1cc2c(cc1-c1c(C)noc1C)ncc1[nH]c(=O)n([C@H](C)c3ccccn3)c12`, the Potency was 1.87 µM (active).

With `Cc1cn2cc(C(=O)N(C)CCO)cc(N[C@@H]3CCOc4cccc(C)c43)c2n1`, the Potency result was “inactive”.

In the case of `CN1c2cc(O)c(N=NC(N)=O)cc2CC1S(=O)(=O)O` (stereo not given), the Potency entry was “inactive”.

On to `O=C(O)CO.[NH2-].[NH2-].[Pt+2]`, for which the Potency entry was “inactive”.

On to `CN(C)c1nc(Cc2ccc(NC(=O)c3ccc4ccccc4c3)cc2)nc(Cl)c1CC(=O)O`, for which the Potency entry was “inactive”.

Consider `Cn1c(CNc2ccc(C(=N)N)cc2)nc2cc(C(=O)N(CCC(=O)O)c3ccccn3)ccc21`, for which the Potency entry was “inactive”.

For `CCN(CC)CCNC(=O)c1ccc2nc(-c3ccccc3)c(-c3ccc(CN4CCC(n5c(=O)[nH]c6ccccc65)CC4)cc3)nc2c1`, the Potency is 7.43 µM (active).
